Reference: publication PMC5540273 (PLoS ONE, 2017)

What follows are compounds tested on PRKG2. Details: concentration: 1 μM, replicates: in singlicate; n = 1.
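Note: KINOMEscan kinase panel screen.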

**Q.** Which “%Inh” value does the source give for COc1ccc(Nc2ncc(C#N)c(Nc3ccccc3C(N)=O)n2)cc1N1CCN(C)CC1.Cl [GSK1558669] here?
**A.** 54%

**Q.** O=C(Nc1cccc(-c2nn3ncccc3c2-c2ccnc(Nc3cccc(C(F)(F)F)c3)n2)c1)c1c(F)cccc1F [GSK299495] was tested. Which “%Inh” value did it give?
**A.** 0%

**Q.** How did the “%Inh” value turn out when Cc1cccc(-c2nc(Nc3ccc4ncsc4c3)c3ccccc3n2)n1 [GW867588] was run?
**A.** 0%

**Q.** Cl.Nc1ncnc2occ(-c3ccc(NC(=O)Nc4cc(C(F)(F)F)ccc4F)cc3)c12 [SB-707548] was tested. Which “%Inh” value did it give?
**A.** 7%

**Q.** For C[C@@H](Oc1cc(-n2cnc3ccc(NC(=O)NC(C)(C)C)cc32)sc1C(N)=O)c1ccccc1Cl [GSK346294], which “%Inh” value is on record?
**A.** 15%

**Q.** For c1ccc(-c2cc(-c3c[nH]nc3-c3ccccn3)ccn2)cc1 [GW576604], which “%Inh” value is on record?
**A.** 0%

**Q.** Cc1nnc(-c2ccc3occ(-c4ccc(C(C)O)cc4)c3c2)o1 (centres unmarked) was tested. Which “%Inh” value did it give?
**A.** 34%

**Q.** How did the “%Inh” value turn out when CC(C)Oc1ccc2c(-c3ccnc(Nc4ccc(N5CCN(C)CC5)cc4)n3)cnn2n1 [GW696155] was run?
**A.** 4%

**Q.** How did the “%Inh” value turn out when NS(=O)(=O)c1cccc(-c2ccc3ncc(N4CCOCC4)nc3c2)c1 [GSK1535721] was run?
**A.** 14%

**Q.** Fc1ccc(-c2ncn(CCCN3CCOCC3)c2-c2ccccn2)cc1 [SB-211742] was tested. Which “%Inh” value did it give?
**A.** 1%

**Q.** How did the “%Inh” value turn out when CN(C1=C(c2ccccc2)C(=O)NC1=O)c1ccccc1 [SB-334860] was run?
**A.** 16%

**Q.** With CCc1nc(-c2cccc(C)c2)c(-c2ccnc(NCc3ccccc3)c2)s1 as the compound, how does the “%Inh” value read?
**A.** 0%

**Q.** O=C(NCCNc1ccnc(Nc2ccc(F)cc2)n1)Nc1ccccc1F [GSK1379880] was tested. Which “%Inh” value did it give?
**A.** 0%

**Q.** Which “%Inh” value does the source give for O=c1cc(N2CCOCC2)nc2n(Cc3cccc(F)c3)ccn12 [GSK2297430] here?
**A.** 0%

**Q.** Which “%Inh” value does the source give for CC(C)(C)n1cnc2c(N)ncnc21 [SKF-97359] here?
**A.** 0%

**Q.** With O=c1cc(N2CCOCC2)nc2n(Cc3cccc(C(F)(F)F)c3)ccn12 [GSK2297543] as the compound, how does the “%Inh” value read?
**A.** 0%

**Q.** How did the “%Inh” value turn out when Cc1cccc(Cn2ccn3c(=O)cc(N4CCOCC4)nc23)c1 [GSK2297542] was run?
**A.** 9%

**Q.** How did the “%Inh” value turn out when O=C(NCCNc1ccnc(Nc2ccc(F)cc2)n1)c1cc2ccccc2s1 [GSK1379874] was run?
**A.** 0%

**Q.** How did the “%Inh” value turn out when Cn1ccc2ncnc(Oc3ccc(NC(=O)Nc4ccncc4)c(Cl)c3)c21 was run?
**A.** 0%

**Q.** How did the “%Inh” value turn out when COc1ccc(COc2cc(-n3cnc4ccccc43)sc2C(N)=O)cc1 [GSK1024304] was run?
**A.** 0%

**Q.** How did the “%Inh” value turn out when Cc1ccc(C(=O)NCC(N)=O)cc1-n1c(C)cc(OCc2ccc(F)cc2F)c(Br)c1=O was run?
**A.** 12%

**Q.** Cc1ccc(NC(=O)c2ccnc(N3CCN(C)CC3)c2)cc1-c1ccc(C(=O)NCC2CC2)cc1 [GW775604] was tested. Which “%Inh” value did it give?
**A.** 0%

**Q.** For Fc1ccc(-c2nn3c(OCC(F)(F)F)cccc3c2-c2ccncc2)cc1 [GW514784], which “%Inh” value is on record?
**A.** 7%

**Q.** How did the “%Inh” value turn out when Fc1ccc(-c2ncn(CCCN3CCOCC3)c2-c2cccnc2)cc1 [SB-211743] was run?
**A.** 0%

**Q.** How did the “%Inh” value turn out when O=C(NOCC1CC1)c1ccc(F)c(F)c1Nc1ccc(I)cc1Cl was run?
**A.** 0%

**Q.** O=C(Nc1n[nH]c2cc(-c3cccc(F)c3)ccc12)C1CC1 [SB-735464] was tested. Which “%Inh” value did it give?
**A.** 0%

**Q.** COc1ccc(Nc2nccc(N3CCC(NC(=O)Nc4cccc(C(C)=O)c4)C3)n2)cc1 (centres unmarked) [GSK1379731] was tested. Which “%Inh” value did it give?
**A.** 0%

**Q.** With N#Cc1ccc(-c2cc(-c3c[nH]nc3-c3ccccn3)ccn2)cc1 [GW693028] as the compound, how does the “%Inh” value read?
**A.** 0%

**Q.** For COC(=O)Nc1nc2cc(Oc3ccc(NC(=O)Nc4cc(F)ccc4F)cc3)ccc2[nH]1.Cl [GW701424], which “%Inh” value is on record?
**A.** 0%

**Q.** How did the “%Inh” value turn out when O=c1cc(N2CCOCC2)nc2n(Cc3cccc4ccccc34)ccn12 [GSK2333389] was run?
**A.** 0%

**Q.** Which “%Inh” value does the source give for c1ccc(-c2n[nH]cc2-c2ccnc3ccccc23)nc1 [GW271431] here?
**A.** 8%

**Q.** Which “%Inh” value does the source give for Nc1nccc(-c2c(-c3ccc(F)cc3)ncn2C2CCN(CC(F)(F)F)CC2)n1 [SB-236560] here?
**A.** 27%

**Q.** How did the “%Inh” value turn out when NCC(NC(=O)c1cc(-c2cn[nH]c2)c(-c2ccnc3[nH]ccc23)s1)c1ccccc1.O=C(O)C(F)(F)F.O=C(O)C(F)(F)F (centres unmarked) [GSK1325775] was run?
**A.** 93.6%

**Q.** With Cc1c2ccc(N(C)c3ccnc(Nc4cccc(S(N)(=O)=O)c4)n3)cc2nn1Cc1ccccc1.Cl.Cl [GW787226] as the compound, how does the “%Inh” value read?
**A.** 0%

**Q.** For COc1ccc(S(=O)(=O)NC2CCN(c3cc(C)nc(Nc4cccc(C#N)c4)n3)CC2)cc1.O=C(O)C(F)(F)F [GSK1653539], which “%Inh” value is on record?
**A.** 0%
